Reference: PubChem BioAssay
Records with an inconclusive call do not appear. Calls of active or inactive are those of the source.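 Rule for the calls, unless noted: active = aptamer binding inhibition above 30%, about 3 SD of noise from non-fluorescent compounds; inactive = inhibition at or below 30%.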

How the values were obtained:
[1] = yeast TOR pathway RPL19A-GFP modulators, primary screen, cell-based, S. cerevisiae, multiplex flow cytometry (AID 1862; in the data active = percent of DMSO control GFP below about 86%;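 note: lower values mimic rapamycin by blocking the RPL19A rise seen in DMSO cells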); conditions: S. cerevisiae RPL19A-GFP strain, flow cytometry fluorescence, 3 h; at 10 µM; stronger effect = lower value
[2] = modulators of MEP2-GFP levels in yeast, primary screen, S. cerevisiae, multiplex flow cytometry (AID 1867;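 active = GFP response, as percent of the DMSO control, above the screen-wide mean plus 3 SD, about 139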;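 note: median GFP channel fluorescence of barcode-gated MEP2-GFP cells measured by flow cytometry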); conditions: S. cerevisiae MEP2-GFP strain, 3 h, at 10 µM, stronger effect = higher value, 100% means same as DMSO wells
[3] = modulators of CIT2-GFP expression in yeast, primary screen, S. cerevisiae, GFP fusion, multiplex flow cytometry (AID 1870;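 active = percent response above a set limit, the screen-wide mean plus 3 SD, cut at about 130% in these data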;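 note: barcoded CIT2-GFP strain pooled with four other GFP strains with rapamycin as positive control; median GFP fluorescence per well over plate mean of DMSO wells so 100% = DMSO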); conditions: 3 h, at 10 µM, stronger effect = higher value
[4] = modulators of LAP4-GFP expression in yeast, primary screen, S. cerevisiae, multiplex flow cytometry (AID 1873;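 active = GFP signal, as percent of the solvent control, above the screen mean plus 3 SD, about 149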); conditions: 3 h, at 10 µM, stronger effect = higher value
[5] = modulators of AGP1-GFP expression in yeast TOR pathway, primary screen, cell-based, multiplex flow cytometry, S. cerevisiae (AID 1887;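 active = GFP signal above the screen-wide mean plus 3 SD, that is over about 124.5% of the solvent control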;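 note: AGP1-GFP fusion strain of S. cerevisiae within a five-strain barcoded multiplex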); conditions: 3 h, at 10 µM, stronger effect = higher value
[6] = inhibitors of CD8+ T cell-vesicle binding, pilot screen, LFA-1/ICAM-1 modulator project, MLPCN validation set, flow cytometry (AID 2523;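 active = response below a set limit, under 55% cells CD8-positive and vesicle-bound, and CD8 cells' 90th-percentile brightness under 279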;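 for vesicle binding response: mean PE anti-B7-1 fluorescence of CD8+ cells relative to row control; 100% = QL9-loaded vesicles with DMSO vehicle in the same plate row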); conditions: 2C mouse CD8+ T cells, at 7 µM, stronger effect = lower value; double positive events: measured here: CD8+/vesicle+ event percentage
[7] = target: Integrin beta-1 (Homo sapiens) + Integrin alpha-4 (Homo sapiens) (UniProt P13612+P05556); test: inhibition of HUTS-21 binding to VLA-4, pilot screen, VLA-4 allosteric modulator project, U937 cells, HUTS-21 mAb, flow cytometry, validation set (AID 2674;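 active = inhibition above 50%, about 3 SD of the validation set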;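 note: antibody binding induced by the VLA-4 ligand LDV present at three times its Kd; 0% = LDV ligand with antibody and no compound and 100% = antibody without LDV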); conditions: HUTS-21 LIBS mAb binding, at 6.7 µM, stronger effect = higher value, binding induced by LDV ligand
Sequence of Integrin beta-1 (Homo sapiens) + Integrin alpha-4 (Homo sapiens) (P05556 whole entry, looked up): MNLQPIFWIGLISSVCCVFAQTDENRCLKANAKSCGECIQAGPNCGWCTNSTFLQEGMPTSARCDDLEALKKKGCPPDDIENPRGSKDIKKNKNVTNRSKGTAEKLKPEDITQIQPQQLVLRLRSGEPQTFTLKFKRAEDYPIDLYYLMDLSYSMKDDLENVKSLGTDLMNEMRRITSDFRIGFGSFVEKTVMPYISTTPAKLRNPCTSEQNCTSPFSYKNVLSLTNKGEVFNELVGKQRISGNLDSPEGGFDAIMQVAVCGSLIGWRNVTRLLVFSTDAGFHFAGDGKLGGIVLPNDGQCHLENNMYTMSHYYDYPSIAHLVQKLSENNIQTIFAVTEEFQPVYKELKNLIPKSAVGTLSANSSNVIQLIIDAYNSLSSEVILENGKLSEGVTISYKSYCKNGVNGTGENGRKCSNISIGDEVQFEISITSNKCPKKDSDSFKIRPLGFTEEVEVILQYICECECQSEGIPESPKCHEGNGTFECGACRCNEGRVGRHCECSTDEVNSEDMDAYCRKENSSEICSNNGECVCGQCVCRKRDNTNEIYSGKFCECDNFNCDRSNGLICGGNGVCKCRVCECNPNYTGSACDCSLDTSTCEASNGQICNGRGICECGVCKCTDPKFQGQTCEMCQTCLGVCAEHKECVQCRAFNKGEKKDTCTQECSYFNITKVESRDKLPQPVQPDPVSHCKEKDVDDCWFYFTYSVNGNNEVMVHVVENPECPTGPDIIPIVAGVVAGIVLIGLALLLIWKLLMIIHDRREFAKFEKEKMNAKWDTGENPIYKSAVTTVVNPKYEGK
Sequence of Integrin beta-1 (Homo sapiens) + Integrin alpha-4 (Homo sapiens) (P13612 whole entry, looked up): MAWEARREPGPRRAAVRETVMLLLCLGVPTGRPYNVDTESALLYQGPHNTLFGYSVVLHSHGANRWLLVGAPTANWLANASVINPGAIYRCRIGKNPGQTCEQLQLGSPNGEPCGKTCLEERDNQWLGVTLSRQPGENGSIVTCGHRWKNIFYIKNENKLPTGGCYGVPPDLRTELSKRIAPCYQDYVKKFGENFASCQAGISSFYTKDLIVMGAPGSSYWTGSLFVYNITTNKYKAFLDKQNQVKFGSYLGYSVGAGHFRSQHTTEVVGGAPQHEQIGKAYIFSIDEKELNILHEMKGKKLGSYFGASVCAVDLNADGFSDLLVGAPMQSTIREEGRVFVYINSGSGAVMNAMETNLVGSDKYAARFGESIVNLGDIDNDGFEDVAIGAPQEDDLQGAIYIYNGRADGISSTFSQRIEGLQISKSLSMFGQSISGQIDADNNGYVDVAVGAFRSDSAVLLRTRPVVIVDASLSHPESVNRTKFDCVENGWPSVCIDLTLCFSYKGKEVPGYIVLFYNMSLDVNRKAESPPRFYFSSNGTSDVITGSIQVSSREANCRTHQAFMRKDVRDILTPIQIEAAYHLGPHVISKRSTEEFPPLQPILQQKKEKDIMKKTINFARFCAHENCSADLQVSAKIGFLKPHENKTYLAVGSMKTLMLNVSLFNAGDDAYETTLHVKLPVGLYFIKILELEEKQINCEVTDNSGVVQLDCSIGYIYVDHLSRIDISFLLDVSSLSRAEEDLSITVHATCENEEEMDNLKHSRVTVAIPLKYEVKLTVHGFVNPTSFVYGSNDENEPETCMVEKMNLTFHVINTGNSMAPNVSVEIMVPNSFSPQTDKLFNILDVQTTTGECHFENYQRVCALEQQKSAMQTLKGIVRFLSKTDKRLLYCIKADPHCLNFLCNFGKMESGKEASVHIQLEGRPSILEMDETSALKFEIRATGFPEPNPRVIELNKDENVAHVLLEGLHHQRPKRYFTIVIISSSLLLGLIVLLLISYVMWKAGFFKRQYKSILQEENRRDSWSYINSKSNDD

[8] = superoxide lowering in aged yeast cells, pilot screen, validation compound set (AID 2706;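 active = superoxide response below 65% of plate, a cut near 3 SD across the whole screen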;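 note: yeast exposed to compound for one week at 30 degrees C before staining; 100% = mean of all compound wells on the same plate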); conditions: S. cerevisiae aging, superoxide DHE fluorescence; at 10 µM; stronger effect = lower value
[9] = target: Beta-adrenergic receptor kinase 1 (Homo sapiens) (UniProt P25098); test: GRK2 binders displacing RNA aptamer, biochemical, validation, human GRK2, bead flow cytometry (AID 488806); conditions: bead-bound GRK2, FAM-aptamer displacement, at 10 µM, stronger effect = higher value
Sequence of Beta-adrenergic receptor kinase 1 (Homo sapiens) (P25098 whole entry, looked up): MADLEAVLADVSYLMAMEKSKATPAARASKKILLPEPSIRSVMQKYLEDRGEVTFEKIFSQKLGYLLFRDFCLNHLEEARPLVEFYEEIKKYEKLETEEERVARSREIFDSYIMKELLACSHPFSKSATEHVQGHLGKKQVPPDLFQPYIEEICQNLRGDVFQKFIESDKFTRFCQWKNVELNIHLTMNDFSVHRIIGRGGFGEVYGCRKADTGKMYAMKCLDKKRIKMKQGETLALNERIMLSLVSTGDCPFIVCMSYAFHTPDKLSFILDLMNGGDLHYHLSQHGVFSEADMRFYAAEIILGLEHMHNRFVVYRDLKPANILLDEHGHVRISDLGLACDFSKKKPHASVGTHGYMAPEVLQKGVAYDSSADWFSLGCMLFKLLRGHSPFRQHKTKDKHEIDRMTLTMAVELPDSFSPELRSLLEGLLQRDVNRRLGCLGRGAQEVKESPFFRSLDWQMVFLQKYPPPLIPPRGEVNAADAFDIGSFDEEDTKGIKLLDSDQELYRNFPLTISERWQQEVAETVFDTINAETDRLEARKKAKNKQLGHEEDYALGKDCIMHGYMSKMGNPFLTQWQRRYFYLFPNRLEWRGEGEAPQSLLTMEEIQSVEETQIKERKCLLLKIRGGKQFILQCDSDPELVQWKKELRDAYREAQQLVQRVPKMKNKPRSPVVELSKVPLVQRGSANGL

[10] = target: Beta-2 adrenergic receptor (Homo sapiens) (UniProt P07550); test: beta2AR agonists driving receptor internalization, pilot screen, cell-based, FAP fluorogen, flow cytometry, validation set (AID 504459;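 active = percent response above 42, roughly 3 SD of non-fluorescent test compounds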;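 note: agonist-driven loss of surface beta2AR via internalization measured by FAP dye flow cytometry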); conditions: Am2.2-beta2AR cells, FAP surface receptor flow cytometry; at 10 µM; stronger effect = higher value
Sequence of Beta-2 adrenergic receptor (Homo sapiens) (P07550 whole entry, looked up): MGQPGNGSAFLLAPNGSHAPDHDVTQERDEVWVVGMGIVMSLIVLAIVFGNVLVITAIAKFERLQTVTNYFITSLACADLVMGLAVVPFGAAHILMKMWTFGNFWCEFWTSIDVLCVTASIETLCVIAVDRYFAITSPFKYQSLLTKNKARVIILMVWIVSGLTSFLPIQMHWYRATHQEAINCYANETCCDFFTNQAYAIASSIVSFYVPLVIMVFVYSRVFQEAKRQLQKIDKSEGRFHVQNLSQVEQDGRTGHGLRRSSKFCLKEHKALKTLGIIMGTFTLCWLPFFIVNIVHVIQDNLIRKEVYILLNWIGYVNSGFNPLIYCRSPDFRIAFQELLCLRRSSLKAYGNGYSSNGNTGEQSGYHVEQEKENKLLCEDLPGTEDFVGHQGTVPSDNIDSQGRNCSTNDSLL

[11] = target: AP-2 complex subunit beta (Homo sapiens) (UniProt P63010); test: inhibitors of arrestin peptide binding to AP2, pilot screen, biochemical, validation set, GST-AP2 beads, flow cytometry (AID 504541;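 active = inhibition above 54%, about 3 SD of non-fluorescent compounds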;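 note: AP2 carries R879A mutation and is captured from E. coli lysate; bead-bound FITC arrestin peptide fluorescence measuring arrestin peptide binding to AP2; 0% = DMSO wells and 100% = excess unlabeled arrestin peptide control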); conditions: FITC arrestin peptide, at 10 µM, stronger effect = higher value, AP2 beta2 appendage fragment, R879A mutant
Sequence of AP-2 complex subunit beta (Homo sapiens) (P63010 whole entry, looked up, the tested form may be a part, one chain of several): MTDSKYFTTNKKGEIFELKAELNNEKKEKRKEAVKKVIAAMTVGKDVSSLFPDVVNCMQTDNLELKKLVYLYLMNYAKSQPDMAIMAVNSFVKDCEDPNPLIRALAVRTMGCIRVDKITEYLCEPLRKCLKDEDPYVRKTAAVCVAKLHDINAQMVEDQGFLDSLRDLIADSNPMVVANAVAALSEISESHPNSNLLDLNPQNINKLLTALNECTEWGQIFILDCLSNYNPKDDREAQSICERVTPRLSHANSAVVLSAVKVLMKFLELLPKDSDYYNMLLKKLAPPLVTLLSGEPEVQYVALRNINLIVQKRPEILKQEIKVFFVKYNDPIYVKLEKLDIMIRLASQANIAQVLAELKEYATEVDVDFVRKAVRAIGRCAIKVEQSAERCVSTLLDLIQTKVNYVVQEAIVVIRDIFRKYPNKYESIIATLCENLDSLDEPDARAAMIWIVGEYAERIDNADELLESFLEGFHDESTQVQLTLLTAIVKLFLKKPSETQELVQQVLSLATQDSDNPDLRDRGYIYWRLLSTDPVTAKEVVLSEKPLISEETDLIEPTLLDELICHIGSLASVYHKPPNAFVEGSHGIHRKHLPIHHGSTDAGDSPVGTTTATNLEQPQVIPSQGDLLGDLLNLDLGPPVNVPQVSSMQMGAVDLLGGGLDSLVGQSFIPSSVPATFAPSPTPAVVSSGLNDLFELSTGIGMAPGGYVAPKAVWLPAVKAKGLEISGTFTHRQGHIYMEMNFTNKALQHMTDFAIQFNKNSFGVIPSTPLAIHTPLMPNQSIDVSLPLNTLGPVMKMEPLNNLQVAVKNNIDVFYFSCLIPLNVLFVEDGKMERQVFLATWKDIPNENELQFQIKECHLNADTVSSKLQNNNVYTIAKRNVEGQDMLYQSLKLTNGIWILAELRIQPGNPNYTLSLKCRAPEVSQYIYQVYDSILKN

[12] = yeast V-ATPase proton transport modulators, S. cerevisiae, pHLuorin, HTS validation (AID 504600; in the data active = response above about 15%;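 note: plate controls were DMSO for no effect and reference compound for full effect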); conditions: S. cerevisiae pHLuorin cytosolic pH, at 10 µM, stronger effect = higher value
[13] = system: anti-desmoglein-3 scFv antibody binding to human DSG3; test: inhibitors of anti-DSG3 scFv binding to DSG3, pilot screen, biochemical, validation compound set, bead-based, flow cytometry (AID 588368;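 active = binding below the plate cutoff, the plate median minus 3 SD, with a reading above zero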;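 note: signal is the median channel fluorescence of bead-bound GFP antibody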); conditions: Protein G beads, DSG3-Fc, scFv-GFP binding, at 10 µM, stronger effect = lower value
[14] = inhibitors of fungal efflux pumps CDR1, CDR2, MDR1, pilot screen, validation compound set, multiplex, phenotypic (AID 588506;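 active = efflux inhibition above 0.42, the validation set average plus 4 SD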;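 note: Nile Red retained in cells so higher fluorescence means more efflux inhibition; 0 = negative control wells and 1 = enniatin B 25 µM full block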); conditions: S. cerevisiae pump-expressing triplex, Nile Red efflux flow cytometry; at 10 µM; stronger effect = higher value; the pumps come from Candida albicans
[15] = target: ATP-binding cassette sub-family B member 6 (Homo sapiens) (UniProt Q9NP58); test: ABCB6 transporter inhibitors, pilot screen, K562-ABCB6 cells, flow cytometry, validation set (AID 588550;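 active = inhibition above the screen-wide mean plus 3 SD, about 51%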;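 note: 0% = DMSO wells and 100% = benzethonium chloride 70 µM positive control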); conditions: K562-ABCB6 porphyrin accumulation, 1 h, at 10 µM, stronger effect = higher value
Sequence of ATP-binding cassette sub-family B member 6 (Homo sapiens) (Q9NP58 whole entry, looked up): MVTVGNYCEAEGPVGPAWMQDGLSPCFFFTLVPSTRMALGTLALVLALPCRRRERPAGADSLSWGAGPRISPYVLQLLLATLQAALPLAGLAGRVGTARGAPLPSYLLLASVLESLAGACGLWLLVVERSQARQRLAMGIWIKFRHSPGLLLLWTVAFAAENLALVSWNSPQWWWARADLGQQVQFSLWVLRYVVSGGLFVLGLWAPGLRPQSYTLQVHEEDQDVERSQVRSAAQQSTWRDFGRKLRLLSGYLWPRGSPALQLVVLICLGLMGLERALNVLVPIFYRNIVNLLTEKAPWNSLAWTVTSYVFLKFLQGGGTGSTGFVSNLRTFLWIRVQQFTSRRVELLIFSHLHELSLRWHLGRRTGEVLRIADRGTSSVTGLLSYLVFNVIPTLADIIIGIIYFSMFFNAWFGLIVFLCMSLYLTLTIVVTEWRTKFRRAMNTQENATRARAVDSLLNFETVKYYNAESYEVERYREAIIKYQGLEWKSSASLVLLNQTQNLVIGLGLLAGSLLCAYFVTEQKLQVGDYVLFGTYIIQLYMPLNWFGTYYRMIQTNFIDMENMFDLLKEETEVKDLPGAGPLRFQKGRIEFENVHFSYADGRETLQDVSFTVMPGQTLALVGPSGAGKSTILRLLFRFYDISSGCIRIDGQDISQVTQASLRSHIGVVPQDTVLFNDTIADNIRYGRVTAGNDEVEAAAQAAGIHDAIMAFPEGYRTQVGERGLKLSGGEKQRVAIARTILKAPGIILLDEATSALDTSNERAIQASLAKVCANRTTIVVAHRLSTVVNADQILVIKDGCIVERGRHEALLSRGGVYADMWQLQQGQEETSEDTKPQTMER

[16] = promoters of myeloid differentiation in arrested cells, primary screen, cell-based, GFP/MAC1 double positive, flow cytometry, validation set (AID 588685;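 active = differentiation response of at least 50%, scaled between solvent and reference control, from cells with both markers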;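 note: compound exposure lasts four days before antibody staining and flow analysis; 0% = DMSO wells and 100% = 5 µM fulvestrant positive control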); conditions: ER-HoxA9 marrow cells, stronger effect = higher value, normalized: vehicle 0, fulvestrant 100

CCOc1ccc2nc(S(N)(=O)=O)sc2c1
inactive: percent of DMSO control GFP [1] 101% | GFP response vs DMSO [2] 104% | percent response of DMSO control [3] 99.7% | GFP response vs DMSO [4] 100% | GFP response, % of DMSO [5] 103% | vesicle binding response [6] 103% | inhibition [7] 0.25% | superoxide response (% of plate) [8] 102% | aptamer binding inhibition [9] 5% | response [10] 3.56% | inhibition [11] -2.81% | response [12] -4.65% | binding (% of control) [13] 101% | efflux inhibition (fraction of control) [14] -0.29 | inhibition [15] 7% | differentiation response [16] -13.3%
55.1%: double positive events [6]

O=C1c2ccccc2C2(c3ccccc3)NCCN12 (centres undefined)
59.5%: double positive events [6]
inactive: percent of DMSO control GFP [1] 101% | GFP response vs DMSO [2] 102% | percent response of DMSO control [3] 109% | GFP response vs DMSO [4] 95.9% | GFP response, % of DMSO [5] 99.8% | vesicle binding response [6] 122% | inhibition [7] -14.5% | superoxide response (% of plate) [8] 92.9% | aptamer binding inhibition [9] 0% | response [10] -0.82% | inhibition [11] 6.52% | response [12] 11.8% | binding (% of control) [13] 104% | efflux inhibition (fraction of control) [14] -0.19 | inhibition [15] 3% | differentiation response [16] -14.8%

C[C@]12CC[C@@H]3c4ccc(O)cc4CC[C@H]3[C@@H]1CC[C@@H]2OC(=O)CCC(=O)O
active: efflux inhibition (fraction of control) [14] 0.46
inactive: percent of DMSO control GFP [1] 102% | GFP response vs DMSO [2] 103% | percent response of DMSO control [3] 91.3% | GFP response vs DMSO [4] 127% | GFP response, % of DMSO [5] 98.6% | vesicle binding response [6] 223% | inhibition [7] -15.8% | superoxide response (% of plate) [8] 86% | aptamer binding inhibition [9] -7% | response [10] 3.34% | inhibition [11] 50.5% | response [12] -4.55% | binding (% of control) [13] 105% | inhibition [15] -12% | differentiation response [16] 42.2%
62.4%: double positive events [6]

CCCc1c(OCCCCc2nn[nH]n2)ccc(C(C)=O)c1O
inactive: percent of DMSO control GFP [1] 107% | GFP response vs DMSO [2] 107% | percent response of DMSO control [3] 104% | GFP response vs DMSO [4] 111% | GFP response, % of DMSO [5] 112% | vesicle binding response [6] 197% | inhibition [7] -13.2% | superoxide response (% of plate) [8] 115% | aptamer binding inhibition [9] -5% | response [10] 8.37% | inhibition [11] -8.69% | response [12] -6.13% | binding (% of control) [13] 105% | efflux inhibition (fraction of control) [14] -0.16 | inhibition [15] -13% | differentiation response [16] 2.74%
62.8%: double positive events [6]

COc1ccc(C(=O)Nc2ccccc2C(=O)NC(Cc2c[nH]c3ccccc23)C(=O)O)cc1 (centres undefined)
inactive: percent of DMSO control GFP [1] 101% | GFP response vs DMSO [2] 107% | percent response of DMSO control [3] 95.4% | GFP response vs DMSO [4] 92.7% | GFP response, % of DMSO [5] 95.4% | vesicle binding response [6] 174% | inhibition [7] -28.5% | superoxide response (% of plate) [8] 107% | aptamer binding inhibition [9] 3% | response [10] 10.6% | inhibition [11] 51.3% | response [12] -3% | binding (% of control) [13] 99.8% | efflux inhibition (fraction of control) [14] 0.33 | inhibition [15] -16% | differentiation response [16] 22.7%
64.5%: double positive events [6]

CCC(C(=O)OCCN(CC)CC)c1ccccc1 (centres undefined)
inactive: percent of DMSO control GFP [1] 101% | GFP response vs DMSO [2] 101% | percent response of DMSO control [3] 98.2% | GFP response vs DMSO [4] 85.9% | GFP response, % of DMSO [5] 99.1% | vesicle binding response [6] 33.7% | inhibition [7] 2.55% | superoxide response (% of plate) [8] 97.2% | aptamer binding inhibition [9] 5% | response [10] 8.98% | inhibition [11] 19.7% | response [12] -2.47% | binding (% of control) [13] 98.8% | efflux inhibition (fraction of control) [14] 0.26 | inhibition [15] 6% | differentiation response [16] 14.9%
57.2%: double positive events [6]

COc1ccc2nc(C)cc(Nc3ccccc3O)c2c1
58%: double positive events [6]
inactive: percent of DMSO control GFP [1] 94.2% | GFP response vs DMSO [2] 108% | percent response of DMSO control [3] 90.1% | GFP response vs DMSO [4] 115% | GFP response, % of DMSO [5] 99.4% | vesicle binding response [6] 120% | inhibition [7] -7.25% | superoxide response (% of plate) [8] 91.3% | aptamer binding inhibition [9] -3% | response [10] 7.69% | inhibition [11] 3.21% | response [12] 1.21% | binding (% of control) [13] 101% | efflux inhibition (fraction of control) [14] 0.01 | inhibition [15] 9% | differentiation response [16] -20%
